Compound activity deposited in PubChem by Broad Institute.
Rows were chosen to be rich in hits. Some 3.3% of all compounds tested hit in one or more screens of this group.
FGF22 binding-1 = binders of recombinant human FGF22 by thermal shift; Q9HCT0; SYPRO orange fluorescence; percent of sucrose octasulfate shift, DMSO zero; activity (Tm shift, normalised), % at 9.99 µM; 340,000 compounds, 1.5% hits;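 active = mean Tm shift, scaled 0 neutral to 100 positive control, at about 1.3% or above, every replicate too, limit read from the data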
Target sequence (Q9HCT0 whole entry, looked up): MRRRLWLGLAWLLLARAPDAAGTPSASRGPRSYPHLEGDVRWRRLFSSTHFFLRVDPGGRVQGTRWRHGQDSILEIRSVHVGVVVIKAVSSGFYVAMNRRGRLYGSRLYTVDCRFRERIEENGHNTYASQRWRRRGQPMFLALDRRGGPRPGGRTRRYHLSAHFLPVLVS
ERAP1 inh = inhibitors of human ERAP1 aminopeptidase; 340,000 compounds, 0.15% hits; recombinant ERAP1, Leu-AMC fluorescence, 60 min; inhibition, % at 10.7 µM;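 active = mean replicate inhibition of at least 30%, or all replicates individually reaching that 30% level; inactive = mean below 30% and not every replicate reaching it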;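 note: 0% = neutral control wells and 100% = L-leucinethiol positive control wells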
CASP6 VEID inh = caspase-6 (human) enzyme inhibition. P55212. purified caspase-6, Z-VEID-R110 cleavage fluorescence. inhibition, % at 12.5 µM. 350,000 compounds, 0.53% hits;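 active = mean inhibition across replicates at least about 35%, with every replicate also reaching that limit, limit read from the data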;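 note: 0% = median of neutral control wells and 100% = no fluorescence left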
SIRT5 inh = inhibitors of human sirtuin-5 desuccinylase. inhibition, % at 15 µM. Q9NXA8. 330,000 compounds, 1.1% hits. AID 652115. Purified SirT5, succinyl-peptide AMC, trypsin-coupled fluorescence; in the data active = inhibition above about 15%
Target sequence (Q9NXA8 whole entry, looked up): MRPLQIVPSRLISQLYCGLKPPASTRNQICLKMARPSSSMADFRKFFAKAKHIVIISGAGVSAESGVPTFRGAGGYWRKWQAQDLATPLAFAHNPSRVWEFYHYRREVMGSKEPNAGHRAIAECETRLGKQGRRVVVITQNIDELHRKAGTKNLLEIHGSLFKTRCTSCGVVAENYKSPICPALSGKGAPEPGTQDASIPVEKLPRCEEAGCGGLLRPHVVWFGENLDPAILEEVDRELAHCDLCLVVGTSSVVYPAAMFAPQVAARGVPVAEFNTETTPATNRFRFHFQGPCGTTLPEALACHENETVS
GSIS activator = GLuc luminescence reporter in INS-1E cells, primary screen for activators of glucose-dependent secretion of insulin. INS-1E GLuc reporter insulin secretion, 2-3 h. activation, % at 16.6 µM. 370,000 compounds, 0.61% hits. AID 743287;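 active = lowest replicate activation of at least 40%, so every replicate reaches that level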;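 note: 0% = median of neutral control wells and 100% = median of IBMX positive control wells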
FGF22 binding-2 = binds human FGF22 shifting its melting temperature; shares compounds with FGF22 binding-1; recombinant FGF22 thermal shift, SYPRO orange fluorescence; thermal shift activity, °C (ΔTm) at 38 µM; 1,000 compounds, 2% hits;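 active = fitted rise in melting shift crosses a set limit at or below the top valid dose tested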
SYPRO no-protein = shows thermal shift signal without protein, FGF22 counter-screen | AC50, µM (titrated, usually from 38 µM) | 1,000 compounds, 2% hits | compound-only SYPRO orange thermal shift counter-screen, no protein | shares compounds with FGF22 binding-1;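 active = rising signal whose fitted curve reaches the 0.54 level within the top valid dose, showing a melting point, actives reach about 13 µM in these data; inactive = the rest, including activity in the opposite direction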; note: value is where the raw curve crosses a fixed level and not half-maximal
Active calls of the source: *; [ ] = remark or other dose.

Results for O=[N+]([O-])c1ccc(S(=O)(=O)Nc2nnc(C(F)(F)F)s2)cc1 ?
FGF22 binding-1: 1.5*; ERAP1 inh: 1; CASP6 VEID inh: 1; SIRT5 inh: 1; GSIS activator: -1; FGF22 binding-2: -0.06; SYPRO no-protein: inactive

Results for CCc1ccc(C(=O)COC(=O)C(CCSC)NC(=O)C23CC4CC(CC(C4)C2)C3)cc1 (centres undefined) ?
FGF22 binding-1: 0; ERAP1 inh: 13; CASP6 VEID inh: -1; SIRT5 inh: 0; GSIS activator: 0

What do the screens show for `O=C1C=CCCN1S(=O)(=O)/C=C/c1ccccc1`?
FGF22 binding-1: 17*; ERAP1 inh: 0; CASP6 VEID inh: 2; SIRT5 inh: 0; FGF22 binding-2: 0.039; SYPRO no-protein: inactive

What do the screens show for `CC(C)Oc1ccc(C(=O)NC2CCN(Cc3ccccc3)CC2)cc1`?
FGF22 binding-1: 6.6*; ERAP1 inh: -1; CASP6 VEID inh: -8; SIRT5 inh: 1; GSIS activator: 7; FGF22 binding-2: 0.047; SYPRO no-protein: inactive

Results for Cc1cccc(Nc2nc(N)nc(CN3CCN(c4ccccc4F)CC3)n2)c1 ?
GSIS activator: -16

Results for COCCn1nnnc1C(C(C)C)N1CCC(Cc2ccccc2)CC1 (centres undefined) ?
GSIS activator: -17

Results for COc1cccc(NC(=O)N(C)C[C@@H]2Oc3cc(-c4ccccc4F)ccc3S(=O)(=O)N([C@@H](C)CO)C[C@@H]2C)c1 ?
FGF22 binding-1: 2.1*; ERAP1 inh: 8; CASP6 VEID inh: -4; SIRT5 inh: 4; GSIS activator: -6; FGF22 binding-2: -0.22; SYPRO no-protein: inactive

Results for CCCN(C)C[C@H]1Oc2cc(C#Cc3cccnc3)ccc2S(=O)(=O)N([C@H](C)CO)C[C@@H]1C ?
FGF22 binding-1: 1.3*; ERAP1 inh: 1; CASP6 VEID inh: 1; SIRT5 inh: 4; GSIS activator: -10; FGF22 binding-2: 0.002; SYPRO no-protein: inactive

What do the screens show for `C[C@H]1CN([C@@H](C)CO)C(=O)c2cccc(NC(=O)Nc3ccc4c(c3)OCO4)c2O[C@@H]1CN(C)S(=O)(=O)c1cn(C)cn1`?
FGF22 binding-1: 0; ERAP1 inh: 1; CASP6 VEID inh: 4; SIRT5 inh: -1; GSIS activator: 19

How did COCC(=O)N1C[C@@H](C)[C@H](OC)CN(C)C(=O)c2ccc(NC(=O)NC(C)C)cc2OC[C@@H]1C do in these assays?
FGF22 binding-1: 2.2*; ERAP1 inh: 0; CASP6 VEID inh: 1; SIRT5 inh: -4; GSIS activator: -2; FGF22 binding-2: 0.032[42 µM]; SYPRO no-protein: inactive

How did C[C@H](CO)N1C[C@H](C)[C@@H](CN(C)C(=O)NC2CCCC2)Oc2ncc(C#CCN(C)C)cc2C1=O do in these assays?
FGF22 binding-1: 0; ERAP1 inh: -3; CASP6 VEID inh: -11; SIRT5 inh: 3; GSIS activator: 1

How did Cc1ccc(S(=O)(=O)N(C)C[C@@H]2OCCCC[C@@H](C)Oc3ccc(N(C)C)cc3C(=O)N([C@H](C)CO)C[C@H]2C)cc1 do in these assays?
FGF22 binding-1: -1; ERAP1 inh: -5; CASP6 VEID inh: -2; SIRT5 inh: 0; GSIS activator: -7

How did CC(C)[C@H]1COCc2cn(nn2)CC[C@@H](C)C(=O)N1 do in these assays?
GSIS activator: 0

Results for Cc1ccc(NC(=O)COC(=O)Cn2cnc3c2c(=O)n(C)c(=O)n3C)cc1F ?
FGF22 binding-1: 30*; ERAP1 inh: 2; CASP6 VEID inh: 1; SIRT5 inh: -1; GSIS activator: 25; FGF22 binding-2: 0.15; SYPRO no-protein: inactive

What do the screens show for `COc1cccc(NC(=O)N[C@H]2C=C[C@@H](CC(=O)N3CCN(C)CC3)O[C@H]2CO)c1`?
FGF22 binding-1: 2.3*; ERAP1 inh: 1; CASP6 VEID inh: 0; SIRT5 inh: -3; GSIS activator: 3; FGF22 binding-2: 0.12[42 µM]; SYPRO no-protein: inactive

How did C/C(=N\NC(=O)c1cc(-c2ccc(Br)s2)[nH]n1)c1ccncc1 do in these assays?
FGF22 binding-1: 0; ERAP1 inh: 3; CASP6 VEID inh: -1; SIRT5 inh: 9; GSIS activator: 33

Results for COc1ccc2c3c([nH]c2c1)[C@H](CO)N(C(=O)Nc1ccc(F)cc1)CC31CCN(S(=O)(=O)c2cccs2)CC1 ?
FGF22 binding-1: 16*; ERAP1 inh: 1; CASP6 VEID inh: 0; SIRT5 inh: 13; GSIS activator: 4; FGF22 binding-2: 0.032[42 µM]; SYPRO no-protein: inactive

How did CCC(C)N(C(=O)COC(=O)CSc1ccc(C)c(C)c1)C1CCS(=O)(=O)C1 (centres undefined) do in these assays?
FGF22 binding-1: 0; ERAP1 inh: -1; CASP6 VEID inh: -134; SIRT5 inh: -1; GSIS activator: -1

Results for CO[C@H]1CN(C)C(=O)c2cc(NC(=O)Nc3ccc4c(c3)OCO4)ccc2OC[C@@H](C)NC[C@H]1C ?
FGF22 binding-1: -1; ERAP1 inh: 0; CASP6 VEID inh: -2; GSIS activator: 12

Results for CCCC(=O)c1ccc(OCc2cn(CC(=O)c3ccc(O)cc3)nn2)cc1 ?
FGF22 binding-1: 1.5*; ERAP1 inh: 2; CASP6 VEID inh: 8; SIRT5 inh: 4; GSIS activator: 9; FGF22 binding-2: 0.04; SYPRO no-protein: inactive

What do the screens show for `COc1ccc(S(=O)(=O)N[C@@H]2C=C[C@H](CC(=O)NCCc3ccccc3)O[C@@H]2CO)cc1`?
FGF22 binding-1: 1.4*; ERAP1 inh: -1; CASP6 VEID inh: 2; SIRT5 inh: 1; GSIS activator: -2; FGF22 binding-2: 0.093[42 µM]; SYPRO no-protein: inactive

How did OC[C@H]1[C@@H](c2ccc(-c3cccnc3)cc2)[C@@H]2CN(Cc3ccccn3)CCCCN12 do in these assays?
FGF22 binding-1: 1.5*; ERAP1 inh: -2; CASP6 VEID inh: 5; SIRT5 inh: -2; GSIS activator: 0; FGF22 binding-2: 0.023; SYPRO no-protein: inactive

What do the screens show for `O=C(O)c1ccccc1-c1nc(-c2ccccc2)c(-c2ccccc2)[nH]1`?
FGF22 binding-1: 0; ERAP1 inh: -3; CASP6 VEID inh: 1; SIRT5 inh: 0; GSIS activator: 1

Results for COc1ccc(S(=O)(=O)Nc2ccc(NC(C)=O)cc2)cc1Cl ?
FGF22 binding-1: 1.7*; ERAP1 inh: -3; CASP6 VEID inh: -2; SIRT5 inh: 0; GSIS activator: -9; FGF22 binding-2: -0.005; SYPRO no-protein: inactive
